Results on 22 compounds are retold here after PubChem BioAssay (Tox21).

Results filed as inconclusive are left out. Entries that show only a call come without a potency. Activity calls are given as the source filed them. Unless noted, calls follow the shape of the dose curve; as a rule, active = well fitted cell-killing curve with a large enough effect in the repeat runs; inconclusive = weak or mixed curves; inactive = flat fitted curve, though single readings scatter.

Androgen receptor (Homo sapiens), sequence (P10275 whole entry, looked up): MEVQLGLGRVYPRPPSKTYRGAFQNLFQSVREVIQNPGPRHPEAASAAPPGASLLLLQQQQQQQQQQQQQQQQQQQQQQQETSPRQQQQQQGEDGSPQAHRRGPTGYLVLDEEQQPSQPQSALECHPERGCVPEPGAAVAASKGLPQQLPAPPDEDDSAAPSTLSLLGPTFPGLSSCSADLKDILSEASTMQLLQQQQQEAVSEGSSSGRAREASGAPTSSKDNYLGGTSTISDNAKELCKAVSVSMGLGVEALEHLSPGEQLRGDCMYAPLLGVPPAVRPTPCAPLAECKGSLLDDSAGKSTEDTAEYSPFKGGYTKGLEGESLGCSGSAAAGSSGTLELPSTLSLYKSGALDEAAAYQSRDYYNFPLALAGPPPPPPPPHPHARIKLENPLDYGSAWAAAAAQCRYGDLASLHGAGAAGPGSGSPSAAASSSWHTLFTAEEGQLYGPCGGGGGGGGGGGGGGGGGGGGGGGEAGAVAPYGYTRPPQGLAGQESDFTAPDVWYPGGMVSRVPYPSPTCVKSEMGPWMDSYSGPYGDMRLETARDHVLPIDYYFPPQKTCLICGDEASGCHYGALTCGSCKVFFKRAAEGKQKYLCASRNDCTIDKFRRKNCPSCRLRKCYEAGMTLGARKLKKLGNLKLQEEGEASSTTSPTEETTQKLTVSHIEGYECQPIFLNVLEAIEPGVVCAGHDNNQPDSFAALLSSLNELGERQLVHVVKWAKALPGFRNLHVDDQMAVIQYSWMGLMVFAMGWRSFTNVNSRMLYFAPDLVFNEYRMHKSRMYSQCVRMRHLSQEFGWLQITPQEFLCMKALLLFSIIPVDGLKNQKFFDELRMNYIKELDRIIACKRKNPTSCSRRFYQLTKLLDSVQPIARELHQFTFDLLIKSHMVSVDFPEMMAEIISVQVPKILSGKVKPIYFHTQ

In the first test the target is Androgen receptor (Homo sapiens) (UniProt P10275). Put plainly: qHTS assay to identify small molecule agonists of the androgen receptor (AR) signaling pathway in the presence of an antagonist (AID 1259381; calls by dose curve; also: nearly all actives have a fitted effect of over 15% in size; also: potency is read from the fitted curve at half-maximal effect). Particulars: MDA-kb2 MMTV-luciferase, AR agonist + nilutamide, 16 h; series mostly up to 42.5 µM. An outline of the steps:
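Using human MDA-kb2 cells with an MMTV promoter–luciferase construct (AR and GR response elements), agonist activity is scored under 3.0uM nilutamide (final) co-treatment; 16hr incubation, 37C, luminescence readout via ONE-Glo.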
In general terms: Quantitative high-throughput screening tests each substance at several concentrations.
For `Cc1cc(O)c2c(O)c3c(O)cccc3cc2c1`, the Potency entry is “inactive”.

As for `Cn1c(=O)c2c(ncn2CC(=O)O)n(C)c1=O`, the Potency result was “inactive”.

For the compound `CCOC(=O)C(C)Oc1ccc(Oc2nc3ccc(Cl)cc3o2)cc1` (centres undefined), the Potency result was “inactive”.

With `CCOCCn1c(C2CCN(CCc3ccc(C(C)(C)C(=O)O)cc3)CC2)nc2ccccc21`, the Potency entry was “inactive”.

As to `CC(=O)Nc1ccc(N)cc1`, the Potency result was “inactive”.

Regarding `O=C(CCC1CCN(Cc2ccccc2)CC1)c1ccc2c(c1)NCCCC2`, the Potency entry was “inactive”.

Turning to `Cc1cc2nc3ccc(=[N+](C)C)cc-3sc2cc1N`, the Potency result is “inactive”.

Turning to `CC(=O)OCC(=O)[C@H]1CC[C@H]2[C@@H]3CCC4=CC(=O)CC[C@]4(C)[C@H]3CC[C@]12C`, the Potency was 3.76 µM (active).

Tested on in the next test: not listed separately
In words: qHTS assay to identify small molecule antagonists of the estrogen receptor beta (ER-beta) signaling pathway - cell viability counter screen (AID 1259382). Also: nearly all actives have a fitted effect of over 55% in size. Conditions: ER-beta-UAS-bla HEK293T viability, CellTiter-Glo luminescence, 16 h; series mostly up to 92.4 µM. Put shortly:
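Agonist-stimulated (1nM E2) ER-beta-UAS-bla HEK293T cells are incubated with library compounds for 16 hr at 37C. Cell viability is then assessed in the reporter-assay wells by adding CellTiter-Glo and reading luminescence after 30 min.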
Take `CC(CCc1ccc2c(c1)OCO2)NN` (centres undefined): the Potency result was “inactive”.

Consider `CC(C)c1nnc2ccc(-c3ocnc3-c3cc(F)ccc3F)cn12`, for which the Potency result was “inactive”.

`Cc1cc(S(=O)(=O)O)ccc1N=Nc1c(O)ccc2ccccc12`: the Potency entry was “inactive”.

For `OC/C(Br)=C(\Br)CO`, the Potency result was “inactive”.

For `CN1CCCN=C1/C=C/c1cccs1`, the Potency result was “inactive”.

With `CC1(C)C(=O)N(Br)C(=O)N1Cl`, the Potency entry was “inactive”.

In the case of `CCC(C(=O)OCCOCCN(CC)CC)c1ccccc1` (centres undefined), the Potency entry is “inactive”.

As to `O=C(O)c1cccc(O)c1`, the Potency result was “inactive”.

Turning to `NC(=O)Nc1ccc(Cl)cc1`, the Potency entry is “inactive”.

Take `O=C(O)c1ccc(CO)o1`: the Potency result was “inactive”.

`CCCCCCOC(=O)C(C)C`: the Potency result is “inactive”.

`CCCCCCCCCCCC[N+](C)(C)CCCS(=O)(=O)[O-]`: the Potency entry is “inactive”.

With `CCCOCCOCCO`, the Potency entry is “inactive”.

Take `Cc1cc(O)c2c(O)c3c(O)cccc3cc2c1`: the Potency entry was “inactive”.

Consider `Cn1c(=O)c2c(ncn2CC(=O)O)n(C)c1=O`, for which the Potency entry is “inactive”.

Turning to `CC#N`, the Potency result is “inactive”.
